Results filed as inconclusive are left out. Calls of active or inactive are those of the source. The call rests on the fitted dose curve; in most records, active means well fitted cell-killing curve with a large enough effect in the repeat runs; inconclusive means weak or mixed curves, or effect the other way; inactive means flat fitted curve, though single readings scatter.
On the % scale 0 is the no-effect control and ±100 the full control effect; potency means the concentration at half of the fitted maximal effect.

A short description of the assay: qHTS RealTime-Glo MT Cell Viability Assay in HEK293 cells - 32 hour (AID 1224868). Further: nearly all actives have a fitted effect of over 50% in size. On activity change, negative = cytotoxic: top concentration of the series differs between compounds. As to conditions: RealTime-Glo luminescence; series mostly up to 76.8 µM; activity change, negative = cytotoxic: at the top concentration. The text has this: National Center for Advancing Translational Sciences [NCATS]
NIH Chemical Genomics Center [NCGC]
U.S. Environmental Protection Agency [EPA]
National Institutes of Environmental Health Sciences [NIEHS]
National Toxicology Program [NTP]
U.S. Food and Drug Administration [FDA]
Measure of cell viability is critical in the cell-base assay. Analysis of cell viability is necessary for the characterization of cell responses to cytotoxic drugs and environmental stress. A RealTime-Glo MT Cell Viability Assay to monitor cell viability in real time of continues cell culture during 40 hours of compound treatment was used to screen Tox21 10K library compounds in Hek293 cells. The RealTime-Glo MT Cell Viability Assay is a nonlytic, homogeneous, bioluminescent method to measure cell viability in real time using a simple, plate-based method. The assay involves adding NanoLuc luciferase and a cell-permeant prosubstrate to cells in culture. Viable cells reduce the proprietary prosubstrate to generate a substrate for NanoLuc luciferase. This substrate diffuses from cells into the surrounding culture medium, where it is rapidly used by the NanoLuc Enzyme to produce a luminescent signal. The signal correlates with the number of viable cells, making the assay well suited for cytotoxicity studies.
Tox21 Assay Protocol Summary:
The mixture of Hek293 cell suspension and reagents were dispensed at 600cells/6 ul/well in 1536-well tissue culture treated black solid bottom plates using a Multidrop dispenser. After the assay plates were incubated at a 37 C/5% CO2 incubator for 5 hours, 23 nL of compounds dissolved in DMSO, positive and negative controls was transferred to the assay plate by a pintool work station. The plates were incubated at 37 C for 40 hours. The luminescence intensity were measured at 0h, 8h, 16h, 24h, 32h and 40h time points using ViewLux plate reader during compound treatment.
A general note: Quantitative high-throughput screening tests each substance at several concentrations.
With `Cc1c(N=C=O)cccc1N=C=O`, the “activity change, negative = cytotoxic” value was 15.8% (inactive). For `N#C[C@@H]1CC(F)(F)CN1C(=O)CNC1CC2CCC(C1)N2c1ncccn1` (stereo not given in full), the “activity change, negative = cytotoxic” value is 13.7% (inactive). On to `CCOCCn1c(N2CCCN(C)CC2)nc2ccccc21`, for which the “activity change, negative = cytotoxic” value was -3.33% [at 35.3 µM] (inactive).

As to `COC(=O)Cc1cccc2ccccc12`, the “activity change, negative = cytotoxic” value is -1.11% (inactive). The same measure, in the same setting: then `CC(C)NC(=O)c1ccccc1N`, with 5.13% (inactive); and `CC/C=C/CCO`, with -2.67% (inactive).

For the molecule `COc1ccc(CN(CCN(C)C)c2ncccn2)cc1`, the “activity change, negative = cytotoxic” value is 3.32% [at 35.3 µM] (inactive). Consider `C1CCN(CN2CCCCC2)CC1`, for which the “activity change, negative = cytotoxic” value was 9.78% (inactive). In the case of `COc1ccc(/C=C/c2cc(OC)cc(=O)o2)cc1`, the Potency was 11.2 µM (active). Consider `O=C1OC(=O)C2CC=CCC12` (stereo not given), for which the “activity change, negative = cytotoxic” value is 0.999% (inactive).

In the case of `O=C(OC1C[C@H]2CC[C@@H](C1)[N+]21CCCC1)C(O)(c1ccccc1)c1ccccc1` (stereo not given in full), the “activity change, negative = cytotoxic” value is 2.43% [at 35.3 µM] (inactive). Take `C=C(C)C(=O)OCCCCCCCCCCOC(=O)C(=C)C`: the “activity change, negative = cytotoxic” value was -14% (inactive). Still for that read-out and setting: then `CC(C(=O)O)c1ccc(/C=C2\CCCCC2=O)cc1` (stereo not given), with 19.1% [at 35.3 µM] (inactive).

`Cc1ccc(NC(=O)c2ccc(CN3CCN(C)CC3)cc2)cc1Nc1nccc(-c2cccnc2)n1`: the Potency was 21.3 µM (active). With `Cc1c(Nc2ncccc2C(=O)O)cccc1C(F)(F)F`, the “activity change, negative = cytotoxic” value is 1.77% [at 35.3 µM] (inactive). Turning to `Cc1ccc2c(Cl)cc(Cl)c(O)c2n1`, the “activity change, negative = cytotoxic” value was -6.06% [at 35.3 µM] (inactive). Regarding `CC(C)Oc1ccccc1O`, the “activity change, negative = cytotoxic” value was 6.18% (inactive). Turning to `CC(=O)Nc1ccccc1O`, the “activity change, negative = cytotoxic” value is 0.2% (inactive). Consider `CCCCCCCCS`, for which the “activity change, negative = cytotoxic” value is 5.04% (inactive). The same measure, in the same setting: then `O=C(O)COCC(=O)O`, with 5.34% (inactive); and `CC(=O)c1cccnc1`, with 0% (inactive); and `CCC(=O)O[C@@H]1C[C@H]2CC[C@]1(C)C2(C)C`, with -11.4% (inactive). `O=c1[nH]nc(-c2ccc([N+](=O)[O-])o2)o1`: the “activity change, negative = cytotoxic” value is 1.09% (inactive). Same read-out and setting: under `CCCc1ccc(OC)cc1` stands 12.2% (inactive). Regarding `Cc1ccc2ccccc2c1[N+](=O)[O-]`, the “activity change, negative = cytotoxic” value was 12.4% (inactive). `SCCOCCOCCS`: the “activity change, negative = cytotoxic” value is -8.26% (inactive). As to `C=CC(=O)NC(C)(C)C`, the “activity change, negative = cytotoxic” value was 1.26% (inactive). With `CC[C@H](NC(C)C)[C@H](O)c1ccc(O)c2[nH]c(=O)ccc12`, the “activity change, negative = cytotoxic” value is 3.69% [at 35.3 µM] (inactive). For `C[C@H]1C[C@H]2[C@@H]3CCC4=CC(=O)C=C[C@]4(C)[C@@]3(F)[C@@H](O)C[C@]2(C)[C@@]1(O)C(=O)COP(=O)(O)O`, the “activity change, negative = cytotoxic” value was -13.8% (inactive).

With `COc1ccc(/C(C)=C/C(=O)O)c(OC)c1`, the “activity change, negative = cytotoxic” value was -2.01% [at 35.3 µM] (inactive). Consider `Nc1ccc(C(=O)Oc2ccccc2)c(O)c1`, for which the “activity change, negative = cytotoxic” value is -16.1% [at 35.3 µM] (inactive). For `CCC1=C(C)CN(C(=O)NCCc2ccc(S(=O)(=O)NC(=O)NC3CCC(C)CC3)cc2)C1=O` (stereo not given), the “activity change, negative = cytotoxic” value was -20.8% [at 35.3 µM] (inactive).

As to `Cc1c(-c2cccnc2)c2ccccc2n1CCCCC(=O)O`, the “activity change, negative = cytotoxic” value was -0.389% (inactive). On to `CC1(C)CC(O)CC(C)(C)N1[O]`, for which the “activity change, negative = cytotoxic” value was 6.43% (inactive). As to `Cc1c(Cl)cccc1Nc1ccccc1C(=O)O`, the “activity change, negative = cytotoxic” value is 0.98% [at 35.3 µM] (inactive). On the same count and under the same terms, then `O=C(O)c1ccncc1`, with 6.88% (inactive); and `Nc1cccc2c(=O)[nH][nH]c(=O)c12`, with -27.9% (inactive); and `CC(C)Cc1nccs1`, with 2.21% (inactive). As for `CCc1c(C)[nH]c2c1C(=O)C(CN1CCOCC1)CC2` (stereo not given), the “activity change, negative = cytotoxic” value is -0.161% [at 35.3 µM] (inactive). Turning to `OCCc1ccncc1`, the “activity change, negative = cytotoxic” value was -2.16% (inactive).
